High-throughput results: PubChem BioAssay, National Center for Advancing Translational Sciences (NCATS)
KB-V1 MDR tox – qHTS assay for MDR1-selective chemotherapeutics: Primary screen using the drug-selected MDR subline cells KB-V1; KB-V1 MDR cells viability, CellTiter-Glo, 72 h; Potency, µM (highest dose often 46.1 µM), usual class: cytotoxic; 400,000 compounds, 3.4% hits; AID 1347076, 2019; note: potency is the fitted concentration of half-maximal effect; % is set by controls: 0 for no effect and ±100 for the full control effect; nearly all actives have a fitted effect of over 60% in size
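Following 72 h at 37 degrees C with compound, KB-V1 cell viability was read by CellTiter-Glo luminescence, medium being phenol-red-free DMEM plus 10% FBS; concentration-response parameters came from normalized, curve-fitted qHTS data.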
KB-3-1 cytotox – qHTS assay for MDR1-selective chemotherapeutics: Primary screen using the parental adenocarcinoma cell KB-3-1. 400,000 compounds, 1.4% hits. Potency, µM (highest dose often 46.1 µM), usual class: cytotoxic. KB-3-1 viability, CellTiter-Glo ATP luminescence, 72 h; note: potency is the fitted concentration of half-maximal effect; % is set by controls: 0 for no effect and ±100 for the full control effect; nearly all actives have a fitted effect of over 60% in size
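Multi-concentration cytotoxicity screen in KB-3-1 cells grown in DMEM lacking phenol red with 10% FBS. After 72 h at 37 °C with compound, ATP-dependent luminescence was recorded.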
MCF10A rerep – A quantitative high throughput screen for small molecules that induce DNA re-replication in MCF 10a normal breast cells | Potency, µM (top dose mostly 46.1 µM), for the others: at the highest dose activity, positive = re-replication, usual class: activators | MCF 10A DNA re-replication, Hoechst nuclear intensity, 48 h | 350,000 compounds, 2.9% hits; note: potency is the fitted concentration of half-maximal effect; % of control where 0% means no effect; nearly all actives have a fitted effect of over 50% in size
DRD3 antagonist – qHTS of D3 Dopamine Receptor Antagonist: qHTS. D(3) dopamine receptor (Homo sapiens), P35462. D3R cells, DiscoveRx beta-arrestin luminescence, antagonist mode; hits give low values. max response, negative = inhibition, %. 360,000 compounds, 2.5% hits. AID 652054, 2013; in the data active = max response below about -50%; inconclusive = no clear call, values can overlap the other calls; note: % is set by controls: 0 for no effect and ±100 for the full control effect
Target sequence (P35462 whole entry, looked up): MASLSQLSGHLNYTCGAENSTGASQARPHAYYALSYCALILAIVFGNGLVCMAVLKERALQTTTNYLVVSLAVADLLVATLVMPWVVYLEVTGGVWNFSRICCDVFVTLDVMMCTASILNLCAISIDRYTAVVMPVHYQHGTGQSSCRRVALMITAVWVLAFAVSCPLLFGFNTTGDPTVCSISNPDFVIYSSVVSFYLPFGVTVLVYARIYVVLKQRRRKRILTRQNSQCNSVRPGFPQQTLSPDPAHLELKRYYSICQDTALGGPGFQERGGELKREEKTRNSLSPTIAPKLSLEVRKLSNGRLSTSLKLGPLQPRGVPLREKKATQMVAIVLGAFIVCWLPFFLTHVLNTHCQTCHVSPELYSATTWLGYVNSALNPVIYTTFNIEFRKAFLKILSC
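Cells expressing the human receptor were seeded at 1500 cells/well, incubated overnight at 37 degrees C in 5% CO2, then exposed to library compounds with dopamine controls for 90 minutes at 37 degrees C before luminescent detection.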
DRD3 agonist – qHTS of D3 Dopamine Receptor Agonist: qHTS; D3R DiscoveRx beta-arrestin cells, luminescence, 90 min; D(3) dopamine receptor (Homo sapiens), P35462; AID 652048, 2013; 410,000 compounds, 0.58% hits; max activation, %; in the data active = max activation above about 30%; note: 0% is about no effect
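Cells at 1500/well, incubated overnight, then treated with pinned compounds (dopamine as control) for 90 min at 37 degrees C. DiscoveRx reagent added for 30 - 60 minutes at room temperature; luminescence read.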
SW480 rereplic – A quantitative high throughput screen for small molecules that induce DNA re-replication in SW480 colon adenocarcinoma cells. SW480 DNA re-replication, Hoechst DNA content imaging, 48 h. Potency, µM (highest dose often 46.1 µM), for the others: at the highest dose re-replication activation, usual class: activators. 340,000 compounds, 1.8% hits; note: potency is the fitted concentration of half-maximal effect; % of control where 0% means no effect; nearly all actives have a fitted effect of over 55% in size
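Readout is total intensity of Hoechst-stained nuclei, excited at 405 nm and collected at 500-530 nm. Compound treatment lasted 48 hr at 37 C in 5% CO2 before staining.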
Active calls of the source: *; i = inactive; ? = inconclusive; . = not tested or not shown; ! = repeats disagree. A selection: hits, their analogues and other compounds. The true share with any hit is near 8.9%. Unless noted, calls come from the whole dose curve; as a rule, active = well fitted curve in the direction sought with a large enough effect; inconclusive = small, poorly fitted or top-dose-only effect, or another doubt; inactive = no such curve, though single readings can be large; an effect the other way counts as inactive or inconclusive.

SMILES	KB-V1 MDR tox	KB-3-1 cytotox	MCF10A rerep	DRD3 antagonist	DRD3 agonist	SW480 rereplic
CCn1c(C(=O)NCc2ccccc2C)cc2oc3ccccc3c21	.	.	.	.	49*	.
CCN1C/C(=C\c2cccc([N+](=O)[O-])c2)C(=O)/C(=C/c2cccc([N+](=O)[O-])c2)C1	?	0.92µM*	2.6µM*	?	-17	0.58µM*
Cc1ccc(Nc2nc(N)nc(CSC(=S)N3CCN(c4ccccc4)CC3)n2)cc1	16µM*	i	6%	-24	22	2%
COc1ccc(-c2ccc(SCC(=O)NCc3ccco3)nn2)cc1OC	9.2µM*	i	12%	7	2	-7%
O=C(Nc1sc2c(c1C(=O)NCc1ccco1)CCCC2)c1ccc2c(c1)OCO2	15µM*	i	?	23	-3	2%
CCc1cc2c(=O)c(-c3cnn(-c4ccccc4)c3)coc2c(CN2CCOCC2)c1O	i	?	11%	5	0	8%
Cc1ccc(Cn2c(=O)c3ccccc3n3c(-c4ccccc4)nnc23)cc1	i	i	.	.	6	.
Cc1ccc(N2CC(NC(=O)c3cc4ccccc4o3)CC2=O)cc1 (stereo unspecified)	.	.	.	.	-4	.
CCN(CC)c1nc(Nc2ccccc2)nc(Oc2ccc(=O)n(C)n2)n1	6.5µM*	?	?	23	6	-9%
CCc1ccccc1Nc1nn2c(=O)c3ccc(C(=O)NCc4ccc(C)cc4)cc3nc2s1	i	2.9µM*	.	.	-8	.
COCCSc1ncnc2c1oc1nc3c(cc12)COC(C)(C)C3	i	?	15%	4	2	?
COc1ccc(Cn2c(N)c(C#N)c3nc4ccccc4nc32)cc1	?	i	7.3µM*	23	-2	9.2µM*
Cc1cn([C@H]2C[C@H](O)[C@@H](/C=C/C(=O)NCCc3cccnc3)O2)c(=O)[nH]c1=O	i	i	.	-23	59*	.
CCS(=O)(=O)c1ncc(Cl)c(C(=O)Nc2ccc(S(=O)(=O)N(C)c3ccccc3)cc2)n1	?	2.6µM*	?	?	-34	10µM*
C/C(CC(=O)Nc1cc(C)ccn1)=N\NC(=O)c1cccc(C)c1	i	?	-13%	-11	-3	-7%
CC(=O)NC12CC3CC(C1)CC(C(=O)Nc1cccc(S(=O)(=O)N4CCCCCC4)c1)(C3)C2	15µM*	i	15%	29	4	0%
Cc1ccccc1OCC(=O)Nc1sc2c(c1C(=O)OC(C)C)CCCC2	i	i	.	.	7	.
C=CCC[C@H](Cc1ccc(F)cc1)C(=O)OC[C@H](Cc1c[nH]c2ccccc12)NC(=O)[C@@H](CC=C)CC(=O)N(CCO)Cc1ccccc1	21µM*	i	?	0	-11	?
COc1ccc(Cl)cc1-c1cc(C(=O)NCC2CCCCC2)[nH]n1	i	i	.	-58*	-16	.
NNC(=O)COc1ccc(-c2n[nH]c(C(F)(F)F)c2-c2ccc(Br)cc2)c(O)c1	i	i	18µM*	10	-2	-79%
CN1/C(=C\C(=O)c2cncc(Br)c2)C(C)(C)c2ccccc21	?	?	16µM*	21	7	?
CCC(ONc1ccccc1C(F)(F)F)(C(=O)NN(C)C)c1ccccc1 (stereo unspecified)	i	i	-6%	-2	9	17%
O=C(N/N=C/c1cc([N+](=O)[O-])ccc1O)c1c[nH]c2ccccc12	?	?	12%	-29	-5	8%
Cc1ccc2nc3c(cc2c1)c(NC(=O)C(C)(C)C)nn3CC(C)C	i	i	2.9µM*	-12	-3	?
Cc1cc(N2CCCCC2)nc2ccc(NC(=O)c3ccc(Br)o3)cc12	?	?	8.2µM*	-20	0	?
SMILES	KB-V1 MDR tox	KB-3-1 cytotox	MCF10A rerep	DRD3 antagonist	DRD3 agonist	SW480 rereplic
CC1CCC(=O)N(CCSc2ccccc2)CC1 (stereo unspecified)	?	i	?	13	-6	-42%
COc1cccc(-c2nnc3sc(CN4CCCCC4)cn23)c1	i	2.6µM*	.	.	-21	.
CCOc1ccc(CNS(=O)(=O)c2ccc3c(c2)CCCN3C(C)=O)cc1OC	i	i	.	.	9	.
CC[N+]1(CC)CCC(=C(c2ccccc2)c2ccccc2)C1C (stereo unspecified)	.	.	.	.	-15	.
C/C(=N/NC(=O)c1ccc(C(C)(C)C)cc1)c1ccccn1	?	2.6µM*	?	-115*	-51	?
CC1=NNC(=O)/C1=C\c1cn(-c2ccccc2)nc1-c1ccccc1	?	?	3.7µM*	?	4	10%
CCOC(=O)c1ccc(-c2ccc(/C=C(\C#N)C(=O)Nc3c(C)cccc3Cl)o2)cc1	i	i	.	.	10	.
Cc1ncoc1C(=O)NC1CCCc2c1cnn2-c1ccc(C(C)(C)C)cc1 (stereo unspecified)	i	18µM*	3%	34	30*	13%
COc1cc2c(cc1OC)C(C)N(C(=O)c1ccc(Br)o1)CC2 (stereo unspecified)	13µM*	21µM*	17%	-14	-3	20%
O=C(O)COCCN1CCN(C(c2ccccc2)c2ccc(Cl)cc2)CC1 (stereo unspecified)	?	i	0%	.	.	-9%
Cc1nnc(SCC(=O)Nc2ncc(Cc3ccc(F)cc3)s2)n1N	?	i	1%	23	-38	0%
CCCOc1ccc(-c2cc(C(F)(F)F)c(C#N)c(SCCC(=O)O)n2)cc1	i	i	.	.	2	.
Cc1ccc(-c2cn3ccc(C)cc3n2)cc1	.	.	.	.	2	.
CCN(CC)C(=O)N1c2ccccc2C=Cc2ccccc21	?	3.7µM*	?	-21	3	7%
Nc1nc(NCCOCCO)nc(NC2CCCCC2)c1[N+](=O)[O-]	i	i	13%	-3	2	?
Cc1ccc(CNC(=O)CCCN2C(=O)CCn3nc(-c4cccn4C)cc32)cc1	i	i	.	.	-4	.
